According to the supplement of paper PMC6555819:

Experiments:
Assay in all cases: PBM binding z-score (relative to random genomic background probes); higher = stronger binding; sequences stand for … in GC…GCGATTGACAGCGTAGAATGAAGG
[1] = test system: RARb homodimer (NR concentration 270 nM)
Summary of the method: (§1)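 Scanned fluorescence from custom Agilent 4×180K protein-binding microarrays was regression-normalized. Binding z-scores use random background probes as reference. Ligand-free nuclear receptor dimers were incubated on the arrays for 1 h and detected with antibodies against each partner (one per run).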

[2] = test system: RARg:RXRa (NR concentration 270 nM, RXRa partner concentration 90 nM)
Summary of the method: as §1

[3] = test system: RARg homodimer (NR concentration 270 nM)
Summary of the method: as §1

[4] = test system: RXRa DBDmut IVT, anti-RXR (DBD mutation: RXRa K156A/R161A, NR concentration 90 nM)
Summary of the method: as §1

[5] = test system: RXRa homodimer (NR concentration 180 nM)
Summary of the method: as §1

[6] = test system: THRa:RXRa (NR concentration 90 nM, RXRa partner concentration 90 nM)
Summary of the method: as §1

[7] = test system: THRa homodimer (NR concentration 90 nM)
Summary of the method: as §1

[8] = test system: VDR homodimer (NR concentration 270 nM)
Summary of the method: as §1

Sequence | PBM binding z-score [1] | PBM binding z-score [2] | PBM binding z-score [3] | PBM binding z-score [4] | PBM binding z-score [5] | PBM binding z-score [6] | PBM binding z-score [7] | PBM binding z-score [8]
ATCGAGAGGTCGTGAGGTGAGTATACAGAAAGGC | 2.4 | 3.66 | 3.28 | 1.43 | 4.24 | 3.36 | 1.63 | 1.87
AACTCTAGGTAAGACTCAGTTCAGTGAAGAACGC | 0.462 | -0.177 | 0.0668 | 0.487 | -0.128 | 0.636 | 0.228 | 1.15
AATACAGGGTCACTAGGCCAGAGTAGGTACGAAT | 3.61 | 5.13 | 4.83 | 2.83 | 5.52 | 3.38 | 1.27 | 2.5
CCTCGGAGGACAGAAGGTCAGAGCAGTCCGCTTT | 3.7 | 3.53 | 3.41 | 0.444 | 2.16 | 2.67 | -0.117 | 0.311
AGTCAAAGTTCAGGACGAGGTAAGGTAAAGCACG | 3.46 | 4.56 | 4.61 | 3.11 | 3.09 | 3.72 | 2.26 | 2.09
CGCACTAGGTCAAGGACAGTGAATCTCCGCACGC | 3.34 | 3.82 | 4.48 | 1.72 | 2.63 | 3.03 | 2.15 | 0.387
TCATATAGGTAAACAGGTGAAAATCCGTAAGTTA | 0.649 | 0.838 | 0.551 | 1.57 | 1.52 | 0.866 | 0.391 | 0.265
CGGACGAGGGCATGAGTTGATAGCAAATGCCGAT | 0.742 | 1.16 | 1.89 | 2.01 | 0.928 | 1.17 | -0.188 | 1.46
CCGACTGGGGCAAGGTTACCATAACGCACAGCCA | 1.33 | 1.31 | 1.39 | -0.473 | 1.34 | 1.33 | 0.342 | -0.0373
CTACCAAGGTGAACAAGGTCGTTGATTACTATTC | 2.1 | 1.73 | 1.67 | 1.41 | 1.91 | 3.2 | 1.81 | 2.28
CGTCCAATGTCAGCAGGTCAGTGAAAGCGACGTG | 2.76 | 2.04 | 2.59 | 0.442 | 0.9 | 1.31 | 0.239 | 0.584
TCTATTAGTTGAGTAGGGCAACCGAAACAGCGGA | 0.153 | 0.16 | 0.294 | 0.368 | 0.116 | -0.257 | -0.445 | -0.411
ATCGAAAGGACGTGAGGTGAGTATACAGAAAGGC | 0.895 | 0.703 | 1.12 | -0.854 | 0.282 | 1.89 | 0.987 | 0.126
CCTTATGGGTCACTGACAGGTTATAGCATTTGGA | 3.37 | 5.28 | 3.89 | 1.05 | 4.43 | 2.59 | 0.464 | 0.502
CGTCCAAGGTCAAACGTCAGTGAAGAGATGACGG | 3.94 | 6.09 | 6.4 | 3.98 | 6.29 | 3.76 | 2.1 | 3.22
AGAATGAGGTTAAGATCGGGGAAACAGAATACAT | 0.944 | 2.19 | 1.53 | 1.28 | 2.25 | 2.54 | 0.927 | 0.542
GGAATGAGGGCATTCGAGTTGATAGCATGGCGAT | 0.662 | 1.15 | 1.22 | 3.43 | 0.995 | 3.3 | 0.191 | 3.8
ATCTCTAGGTAAAGATAGTTCAGTGCATGCAAAT | 1.11 | 0.406 | 0.733 | -0.0342 | 0.191 | 0.926 | 0.229 | 1.15
TTACCAAGGTGCAGGTCGTTGATCCCTCTGTAGA | 0.634 | 0.0227 | -0.225 | 0.43 | 0.481 | 0.675 | 0.0392 | 0.805

Sequence | PBM binding z-score [1] | PBM binding z-score [2] | PBM binding z-score [3] | PBM binding z-score [4] | PBM binding z-score [5] | PBM binding z-score [6] | PBM binding z-score [7] | PBM binding z-score [8]
CGAACTAGGTTATCCAGGACAGTGAATACATTGA | 0.559 | 0.544 | 1.04 | 0.958 | 0.343 | 2.45 | 1.19 | 0.455
TAGCCTAGGTCAGATCGGGCCAGTACACGCTATA | 2.33 | 2.85 | 3.65 | -0.269 | 1.55 | 4.29 | 0.126 | 0.0191
ATCGAAAGGTCGACGAGGTGAGCATACACCGTTT | 2.94 | 4.4 | 4.53 | 1 | 4.49 | 3.75 | 1.18 | 0.518
TCGCCTAGGTCATTCAGGGGCCAGTATAGAAAGC | 3.67 | 6.06 | 4.29 | 2.42 | 2.95 | 3.52 | 1 | 1.4
GCGACTGCGGCAAAGCAGGTTACCATAAGGTTGG | 0.0926 | -0.183 | -0.487 | -0.499 | -0.0388 | 0.953 | -0.402 | -0.315
AATACAAGGTCACTAGGCCAGAGTAGGTACGAAT | 4.18 | 5.73 | 6.29 | 3.29 | 5.53 | 3.95 | 2.4 | 2.75
GCTGCTAGGACAGGTTGGTCAGCTAACGGGTACG | 0.214 | -0.345 | 0.153 | -0.341 | -0.463 | -0.106 | -0.393 | -0.149
CCTTACGGGTCACGAGGTTATCGCACGACGAGCG | 4.01 | 6.31 | 5.55 | 1.96 | 7.47 | 3.72 | 1.12 | 2.04
GCTATCAGTTGAAAGGGCAACCGAATGATTCTCG | 1.81 | 1.22 | 1.28 | 0.45 | 1.26 | 0.693 | -0.411 | -0.03
AGAACGAGGTCAATGAGTTGATAGCACGGGTGGC | 3.94 | 5.78 | 5.81 | 4.11 | 6.03 | 3.94 | 2.08 | 5.27
ATATCTAGGTTACATCCGGGTCATTCAGGCTATG | 3.15 | 3.37 | 2.49 | 1.4 | 2.78 | 3.94 | 3.37 | 3.63
CCGACTGGGGCAGAAAGGTTACCATTCCATCCGG | 1.92 | 1.35 | 1 | -0.71 | 1.3 | 0.555 | -0.451 | -0.34
TCTAGTTGGTCACGGAGGTCTCACACGACGGGTA | 1.65 | 1.31 | 1.72 | 0.721 | 1.01 | 0.636 | 0.268 | 0.33
AATACAGGGTCATCGTAGTCCAGAGTACGCACAG | 3.56 | 5.76 | 4.86 | 3.42 | 6.39 | 4.18 | 1.83 | 4.22
CTCGAAAGGTCGTGCTCAGGTGAGTGTACCAAAC | 3.22 | 5.21 | 4.01 | 2.21 | 4.95 | 4.11 | 1.21 | 1.26
AGTCAAAGTTCATCTAGGAAACGTAAGATATGCT | 3.89 | 5.45 | 6.42 | 4.79 | 4.58 | 1.98 | -0.21 | 4.34
AGAATGATGTTATTAAGATCAGGGAATTGCGGTC | -0.502 | 0.0118 | 0.00602 | -0.521 | 0.203 | 0.093 | -0.511 | -0.127
TCTTGTAGATCAACAGGAGGTTAAGAAGGATCGA | 0.431 | 0.952 | 0.15 | 0.27 | 1.09 | 0.94 | -0.619 | -0.0476
CCTTACGGGTCACTGACAGATTATAGCATTTGGA | 3.01 | 4.96 | 4.43 | 2.1 | 4.89 | 2.38 | 0.495 | 0.842

Sequence | PBM binding z-score [1] | PBM binding z-score [2] | PBM binding z-score [3] | PBM binding z-score [4] | PBM binding z-score [5] | PBM binding z-score [6] | PBM binding z-score [7] | PBM binding z-score [8]
CAAACTAGGACACCGGAAGGTCAAAGTCCGCATG | 4.14 | 4.12 | 3.83 | 0.721 | 3.58 | 3.71 | 2.1 | 2.92
TCATGTAGGTAATACAGGTGAAAGTCGGCATCTA | 0.12 | 0.0242 | -0.0708 | 0.736 | 0.579 | 0.531 | -0.119 | -0.0287
ATATGTAGGTTATCGGGTCGTTCAGTTTGCGCAT | 1.68 | 1.39 | 1.28 | 1.06 | 1.57 | 1.93 | 1.55 | 2.55
CATTACGGGTCACGAGGTTATAGCACGACGAGCG | 4.22 | 6.35 | 5.8 | 2.21 | 8.02 | 3.82 | 1.56 | 2.52
CGTCCAAGGTCAGCTGGTCAGTGAAAGCGACGTG | 3.87 | 5.3 | 6.1 | 2.64 | 3.99 | 3.46 | 1.76 | 0.478
TAGAGTAGGTTAGGGGCATTCAGAATGGCGTCGA | 1.72 | 1.16 | 0.918 | 0.0146 | 1.08 | 1.36 | 0.85 | 1.66
CCTCAGAGGACAGAAGGTCAGAGCTGTCCGCTTT | 3.51 | 3.95 | 3.91 | 0.625 | 2.1 | 1.95 | -0.0422 | 0.12
ATACCAAGCTGATCGTGAGGTCGTTGATACTAAC | 1.07 | 0.355 | 0.15 | 0.629 | 0.837 | 2.12 | 1.76 | 2.35
GCTGCTAGGTCAGGTTGGTCAGCTTACGGGTACG | 2.84 | 2.41 | 3.46 | 0.504 | 0.756 | 1.8 | 0.808 | 0.197
ATACCAAGGTGATCGTGAGGTCGTGGATACTAAC | 1.77 | 2.71 | 0.919 | 0.217 | 2.04 | 3.62 | 2.99 | 1.78
TCGAGTAGGTTACCAAGGGGGCATTCAGCTTTCT | 1.98 | 4.64 | 1.87 | 1.26 | 1.98 | 2.16 | 0.891 | 2.16
GCTGCTAGATCAGGTTGGTCAGCTAACGGGTACG | -0.151 | -0.607 | -0.66 | -0.411 | -0.416 | -0.611 | -0.864 | 0.19
CGTCCAAGGTCAGAGAGGTCAGTGAATGCCGAGT | 5.19 | 6.25 | 6.97 | 3.52 | 5.73 | 4.19 | 2.86 | 5.68
TGTCAAAGTTCAAATGTAACGTAAGTATCCACAC | 3.94 | 5.53 | 5.93 | 4.69 | 5.3 | 2.16 | -0.283 | 4.11
TCATATAGGTCAACAGGTGAAAGTCCGTAAGTTA | 4.07 | 6.14 | 6.02 | 2.48 | 5.39 | 2.94 | 0.969 | 1.41
AGAATGAGGTTAAGATAAGGGAAACAGAATACAT | 1.07 | 2.11 | 1.69 | 0.785 | 2.6 | 2.71 | 1.05 | 0.183
TGAATGAGGTTATAAGATCAGGAAACGTTGCAAA | 0.0307 | 1.61 | 0.861 | 0.926 | 2.21 | 1.77 | -0.0709 | 0.225
TCTGCTAGGTCAACGATAGTCAGCTAATCTGCTA | 2.84 | 3.9 | 4.6 | 0.919 | 2.63 | 2.67 | 0.277 | -0.234
TTACCAAGGTGAAGGTCTTTGATCCCTCTGTAGA | 0.775 | 0.2 | 0.513 | -0.154 | 0.759 | 1.73 | 0.592 | -0.396
